Screens deposited in PubChem by National Center for Advancing Translational Sciences (NCATS).
Most compounds without a hit are left out; they make up all but 12% or so of the library.
PLK1 PBD inh – PLK1 (human) polo-box domain binding inhibition. 2.8% of 360,000 active. P53350. Plk1 PBD binding of FITC phosphopeptide, fluorescence polarization. AID 720504. Potency, µM, actives largely listed as inhibitors; note: series mostly up to about 57 µM; nearly all actives have a fitted effect of over 65% in size
Target sequence (P53350 whole entry, looked up, the tested form may be a part): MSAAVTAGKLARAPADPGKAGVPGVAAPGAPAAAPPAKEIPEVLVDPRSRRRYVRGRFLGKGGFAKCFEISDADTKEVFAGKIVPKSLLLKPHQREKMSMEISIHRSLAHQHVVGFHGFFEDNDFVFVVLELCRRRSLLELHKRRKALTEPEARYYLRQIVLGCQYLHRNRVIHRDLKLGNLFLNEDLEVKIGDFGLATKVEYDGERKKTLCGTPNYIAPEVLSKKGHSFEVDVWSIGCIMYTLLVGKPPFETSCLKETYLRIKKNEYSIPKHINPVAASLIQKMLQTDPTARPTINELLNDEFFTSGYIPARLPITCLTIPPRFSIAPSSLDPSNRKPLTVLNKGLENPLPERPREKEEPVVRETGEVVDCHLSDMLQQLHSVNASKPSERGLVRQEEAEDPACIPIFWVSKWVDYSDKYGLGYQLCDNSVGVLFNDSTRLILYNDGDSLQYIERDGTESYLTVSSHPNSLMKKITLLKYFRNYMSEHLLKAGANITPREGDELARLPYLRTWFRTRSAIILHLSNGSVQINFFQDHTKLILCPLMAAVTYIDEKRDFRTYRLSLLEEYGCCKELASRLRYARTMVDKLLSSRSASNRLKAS
JMJD2A Tudor – inhibitors of human JMJD2A Tudor domain; O75164; Potency, µM (highest dose often 114 µM), actives largely listed as inhibitors; AlphaScreen JMJD2A-Tudor / H3K4me3 peptide binding; 4.4% of 390,000 active; AID 504339; note: nearly all actives have a fitted effect of over 50% in size
Sfp inh – Sfp phosphopantetheinyl transferase inhibition; Q9F4F7; Biochemical Sfp PPTase activity, qHTS; Potency, µM, most hits filed as inhibitors; 3.5% of 310,000 active; AID 1490;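 note: the enzyme is Sfp with the accession as filed and its product quenches rhodamine fluorescence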
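Step 1, compound plus 15 nM Sfp-PPTase, 15 min, room temperature. Step 2, add rhodamine-CoA (5 uM) and BHQ-2-YbbR (12.5 uM). Step 3, read 525/598 nm fluorescence at 0 and 30 min.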
BAZ2B block – inhibitors of human BAZ2B bromodomain; 4.4% of 360,000 active; Potency, µM (titrated, usually from 114 µM), actives largely listed as inhibitors; AID 504333; AlphaScreen BAZ2B-H3K14Ac peptide displacement; note: nearly all actives have a fitted effect of over 60% in size
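In this displacement format the biotinylated H3(5-23) peptide acetylated at Lys14 serves as ligand at 50 nM, with BAZ2B at 50 nM in PBS pH 7.4 containing 0.01% Tween-20. Donor and acceptor beads are 10 ug/mL final.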
HP1b chromo inh – HP1-beta chromodomain-methylated histone interaction inhibition; Potency, µM (titrated, usually from 114 µM), most hits filed as inhibitors; 0.56% of 390,000 active; P83916; AID 540317; AlphaScreen HP1-beta / biotin-H3K9me3 peptide binding; note: nearly all actives have a fitted effect of over 70% in size
Target sequence (P83916 whole entry, looked up): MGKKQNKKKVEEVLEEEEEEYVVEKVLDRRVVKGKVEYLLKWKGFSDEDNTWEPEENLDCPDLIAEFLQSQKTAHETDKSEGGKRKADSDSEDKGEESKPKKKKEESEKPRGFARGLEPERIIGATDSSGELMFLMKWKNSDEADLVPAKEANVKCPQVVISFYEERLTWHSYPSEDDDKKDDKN
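AlphaScreen: HP1-beta (50 nM) preformed 30 min with biotin-H3(1-18)K9me3 peptide (50 nM) in PBS pH 7.4, 0.01% Tween-20. Compound added for 30 min at RT, then streptavidin donor/nickel chelate acceptor beads (10 ug/mL) for 30 min.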
G9a block – blocks human histone lysine methyltransferase G9a. Q96KQ7. G9a H3K9 monomethylation, AlphaScreen, 2 h. Potency, µM (series often up to 102 µM), usual class: inhibitors. 8.8% of 350,000 active; note: nearly all actives have a fitted effect of over 75% in size
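G9a (20 nM) preincubated 15 min RT with compounds, then 500 nM biotinylated H3K9 peptide and 20 uM SAM added; 2 h RT reaction. Monomethyl-H3K9 product detected by AlphaScreen with anti-H3K9me1 antibody, streptavidin donor and anti-rabbit IgG acceptor beads.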
Large screens that a line does not name were inactive; ! = a repeat was not active. Calls come from the whole dose curve; as a rule, active = well fitted curve in the direction sought with a large enough effect; inconclusive = small, poorly fitted or top-dose-only effect, or another doubt; inactive = no such curve, though single readings can be large; an effect the other way counts as inactive or inconclusive.

C=CCO/N=C/C1C(=O)CC(C)(C)CC1=O	JMJD2A Tudor 10µM, Sfp inh inconclusive, BAZ2B block inconclusive, G9a block 35µM
COc1ccc2c(/C=C/c3cc[n+](C)cc3)c[nH]c2c1	G9a block 50µM
O=C1/C(=C/c2ccccn2)SC(=S)N1Cc1ccccc1	none (no result: G9a block)
O=C1c2ccccc2C(Nc2ccccc2)N1Cc1ccc2c(c1)OCO2 (stereo not given)	G9a block inconclusive
Nc1ncnc2c1c(-c1ccc(Oc3ccccc3)cc1)cn2C1CCCC1	JMJD2A Tudor 45µM, Sfp inh inconclusive, BAZ2B block 40µM, HP1b chromo inh inconclusive, G9a block 14µM
COCCN(C(=O)c1ccc(C#N)cc1)c1c(N)n(Cc2ccccc2)c(=O)[nH]c1=O	none (no result: Sfp inh)
CC1(C)C2CCC1(C)C(OC(=O)CC(=O)O)C2 (stereo not given)	none
Cc1ccc(S(=O)(=O)CCC(=O)OCC(=O)NC2CCS(=O)(=O)C2)cc1 (stereo not given)	none (no result: Sfp inh)
CN1CCN(C(=O)CSc2nc(-c3cccs3)ccc2C#N)CC1	JMJD2A Tudor inconclusive, Sfp inh inconclusive, G9a block 39.8µM
CC(=O)N1Cc2ccccc2C(C)CC12CCCCC2 (stereo not given)	none
CC(=O)N1CCN(c2ccccc2NC(=O)c2ccc(Br)o2)CC1	none
Cc1c(C(=O)NN)nn(-c2ccc(F)cc2)c(=O)c1C#N	none
CC(=O)N/N=C/c1cc(C(C)(C)C)cc(/C=N/NC(C)=O)c1O	PLK1 PBD inh 21µM
Cn1c(CCNC(=O)c2cccs2)n[nH]c1=S	JMJD2A Tudor 18µM, G9a block 22µM
CCCCC(=O)N1CCN(c2nc(-c3ccc(F)cc3)cs2)CC1	none (no result: G9a block)
CC(C(=O)Nc1ccc(S(N)(=O)=O)cc1)N1CCc2ccccc21 (stereo not given)	G9a block 79µM
O=C(O)Cc1sc(NC2CCCCC2)nc1-c1ccc(Cl)cc1	BAZ2B block inconclusive, G9a block 40µM
Cc1[nH]c2ccccc2c1CN1CCc2ccccc2C1	JMJD2A Tudor 40µM, BAZ2B block inconclusive, G9a block 13µM
CN(C)c1nc(NCc2ccccc2)nc(N/N=C/c2ccc3c(c2)OCO3)n1	BAZ2B block inconclusive, G9a block 50µM
CN(C)CCNc1ncnc2c1ncn2[C@H]1CN(Cc2cccnc2)C[C@@H](CO)O1	none (no result: JMJD2A Tudor, Sfp inh, BAZ2B block, HP1b chromo inh, G9a block)
CCc1nnc(NC(=O)c2ccc3ccccc3n2)s1	Sfp inh inconclusive, G9a block 50µM
CC(C)(C)c1nc(NCCO)c2nnn(Cc3ccccc3)c2n1	PLK1 PBD inh inconclusive, JMJD2A Tudor inconclusive
CC(C)CC(NC(=O)CC12CC3CC(CC(C3)C1)C2)C(=O)NC1=NCCS1 (stereo not given)	PLK1 PBD inh 15µM, JMJD2A Tudor 22µM (no result: G9a block)
O=C(c1cc2ccccc2o1)c1cccs1	PLK1 PBD inh 24µM
Cc1ccc(C(=O)N[C@H](C(=O)OCc2nnc(-c3ccccc3)o2)C(C)C)cc1	none (no result: G9a block)
Cc1cc2c(s1)c1cnn(Cc3ccc(F)c(F)c3)c(=O)c1n2C	none (no result: PLK1 PBD inh, Sfp inh, BAZ2B block, HP1b chromo inh, G9a block)
COc1cc2oc(=O)cc(-c3ccc(-c4ccc(NC(C)=O)cc4)cc3)c2c(OC)c1OC	none (no result: PLK1 PBD inh, JMJD2A Tudor, BAZ2B block, HP1b chromo inh)
CCOC(=O)c1[nH]cnc1C(=O)Nc1ccccn1	BAZ2B block 79µM, G9a block inconclusive
CN(C(=O)COC(=O)c1ccc([N+](=O)[O-])cc1)c1ccccc1	none
Cn1nc(C(=O)Nc2c(-c3ccccc3)nc3sccn23)c2ccccc2c1=O	Sfp inh 40µM, BAZ2B block inconclusive
CC1CCCC(NC(=O)CCCCCn2c(=S)[nH]c3ccsc3c2=O)C1C (stereo not given)	none (no result: JMJD2A Tudor, Sfp inh, BAZ2B block, HP1b chromo inh, G9a block)
COc1ccc(C2Nc3ccccc3C(=O)N2Cc2ccccc2)cc1COc1ccc(Cl)cc1 (stereo not given)	none (no result: PLK1 PBD inh, Sfp inh, BAZ2B block, HP1b chromo inh, G9a block)
COc1cc(C(=S)N2CCOCC2)ccc1OS(=O)(=O)c1ccccc1[N+](=O)[O-]	PLK1 PBD inh 15µM, JMJD2A Tudor inconclusive, HP1b chromo inh inconclusive, G9a block 13µM
Cc1ccc(NC(=O)CN(C)S(=O)(=O)c2cnc[nH]2)cc1	none (no result: PLK1 PBD inh, Sfp inh)
CN(C)C(=S)NC(=O)C(c1ccccc1)c1ccccc1	G9a block 79µM
COc1ccc(C2=CC(c3ccc(OC)c(OC)c3)NC(=S)N2)cc1 (stereo not given)	PLK1 PBD inh inconclusive, G9a block 32µM
Cn1cc(CNC(=O)CC2C(=O)NCCN2CC(C)(C)C)cn1 (stereo not given)	G9a block 50µM
COc1ccccc1C1/C(=C(\O)c2ccc3c(c2)OCCO3)C(=O)C(=O)N1CCCN(C)C (stereo not given)	none (no result: PLK1 PBD inh, JMJD2A Tudor, HP1b chromo inh)
Cn1c(=O)c(-c2ccc(F)cc2)nc2cncnc21	none (no result: PLK1 PBD inh, JMJD2A Tudor, BAZ2B block, HP1b chromo inh)
Cc1ccc(CN(C(=O)COc2ccc(Br)cc2)C2CCS(=O)(=O)C2)o1 (stereo not given)	PLK1 PBD inh 12µM, JMJD2A Tudor 25µM, BAZ2B block inconclusive
S=C(NCCCc1cnc[nH]1)NCCCN(CCc1ccc(Cl)cc1)c1ccc(Br)cn1	JMJD2A Tudor 45µM, HP1b chromo inh inconclusive (no result: PLK1 PBD inh, Sfp inh, BAZ2B block, G9a block)
Cc1ccc([C@@H]2[C@@H]3C(=O)N(C)C(=O)[C@@H]3[C@]3(C)C(=O)N(CCO)CC(=O)N23)o1	G9a block 45µM
CCOC(=O)c1sc(Nc2ccc(F)cc2)nc1C	none
CC(C)(C)C(=O)NC(=S)Nc1cccc(C(=O)O)c1	Sfp inh inconclusive
CC1Cc2cc(/C(O)=C3/C(=O)C(=O)N(CCN4CCOCC4)C3c3ccc([N+](=O)[O-])cc3)ccc2O1 (stereo not given)	JMJD2A Tudor inconclusive, BAZ2B block inconclusive, G9a block 79µM
CCNc1ncc2nc(-c3cc(F)cc(F)c3)c(=O)n(C[C@H]3CCCO3)c2n1	none (no result: PLK1 PBD inh, JMJD2A Tudor, BAZ2B block, HP1b chromo inh)
O=C(Nc1cccc(F)c1)C1CCN(S(=O)(=O)c2ccc3[nH]c4c(c3c2)CCCCC4)CC1	JMJD2A Tudor inconclusive (no result: PLK1 PBD inh, Sfp inh)
O=C(NC1=C(Nc2ccc(Cl)cc2)C(=O)c2ccccc2C1=O)c1ccccc1	Sfp inh 56µM, BAZ2B block inconclusive, HP1b chromo inh inconclusive, G9a block 7.9µM
CC(=O)Nc1ccc(NS(=O)(=O)c2cccc3nonc23)cc1	none
O=C(NCc1ccco1)c1sc(=S)n2c1[nH]c(=O)c1ccccc12	PLK1 PBD inh 27µM, JMJD2A Tudor 50µM, Sfp inh 45µM, BAZ2B block inconclusive, HP1b chromo inh inconclusive, G9a block 22µM
O=C(NCc1cc([N+](=O)[O-])ccc1O)c1cccnc1Sc1ccccc1	BAZ2B block inconclusive
Cc1ccc(S(=O)(=O)N2CCN(C(=O)c3ccc(N4CCCCC4)c([N+](=O)[O-])c3)CC2)cc1	JMJD2A Tudor inconclusive, BAZ2B block inconclusive, G9a block 32µM
COCCN=C1NC(=O)C(CC(=O)Nc2cccc(Cl)c2C)S1 (stereo not given)	G9a block 50µM
CN(C)c1cccc(C(=O)OCC(=O)NCc2ccco2)c1	none
COC(=O)c1ccc(CN2CCN(CC=C(C)C)C(CCO)C2)cc1 (stereo not given)	BAZ2B block inconclusive, G9a block 45µM
c1cncc(CSc2ccc(-c3ccc4c(c3)OCO4)nn2)c1	G9a block 50µM (no result: BAZ2B block)
CC(=C\c1ccccc1)/C=C1/SC(=S)N(C(C(=O)O)C(C)C)C1=O (stereo not given)	PLK1 PBD inh 29.9µM, JMJD2A Tudor inconclusive, BAZ2B block 70.8µM, HP1b chromo inh inconclusive, G9a block 35.5µM
CCN1CCN(CCCNC(=O)c2ccc3c(c2)NC(=O)/C(=C\c2cccc(C)c2)S3)CC1	JMJD2A Tudor inconclusive, Sfp inh 35µM, BAZ2B block inconclusive, G9a block 35µM
CN(C)c1ccc(C(C(=O)NCC2CCCO2)N(C(=O)c2snc(C(N)=O)c2N)c2ccccc2)cc1 (stereo not given)	none
